Experimental findings from PubChem BioAssay (NCI) are described below.

The panel holds about 83,000 compounds, 20% with a hit somewhere; the sample as a whole holds those more often.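 Cell lines were cultured in 96-well plates, exposed to a single compound concentration, and assessed for percent growth 48 hours later.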 A number with no mark means an inactive call. Activity calls are given as the source filed them. How the source made its calls: active means growth percent below 10; inactive means the rest.

What all share (assay): NCI-60 one-dose screen, 48 h (100 = growth as untreated, 0 = no growth, -100 = all killed)
One experiment deals with HCT-15 colon. Particulars: 10 µM unless noted.
A further experiment deals with SNB-75 CNS. Particulars: 10 µM unless noted.
Another experiment has as its system SNB-19 CNS. Particulars: 10 µM unless noted.
The next experiment has as its system U251 CNS. To be noted: 10 µM unless noted.
Another experiment has as its system PC-3 prostate. To be noted: 10 µM unless noted.
Another experiment concerns SK-MEL-5 melanoma. To be noted: 10 µM unless noted.
For a further experiment, the system named is UACC-62 melanoma. To be noted: 10 µM unless noted.
Another experiment deals with LOX IMVI melanoma. To be noted: 10 µM unless noted.
The subject of another experiment is SK-MEL-28 melanoma. Particulars: 10 µM unless noted.
The next experiment relates to SK-MEL-2 melanoma. To be noted: 10 µM unless noted.
A further experiment concerns EKVX NSCLC. Particulars: 10 µM unless noted.
The subject of the next experiment is SN12C renal. Particulars: 10 µM unless noted.
In the next experiment the test system is UO-31 renal. Particulars: 10 µM unless noted.
For another experiment, the system named is TK-10 renal. Particulars: 10 µM unless noted.
A further experiment has as its system ACHN renal. Particulars: 10 µM unless noted.
A further experiment concerns CAKI-1 renal. Particulars: 10 µM.
Another experiment relates to CCRF-CEM leukemia. To be noted: 10 µM unless noted.
In another experiment the test system is MOLT-4 leukemia. Particulars: 10 µM unless noted.
Another experiment deals with A498 renal. Particulars: 10 µM unless noted.

As to `O=c1[nH]c(CCl)nc2c1cnn2-c1ccccc1`, the growth was 99.9% in the experiment with HCT-15 colon; 93.6% in the experiment with SNB-75 CNS; 96.4% in the experiment on SNB-19 CNS; 103% with U251 CNS; 105% with PC-3 prostate; 99% with SK-MEL-5 melanoma. Besides, the growth in the experiment with UACC-62 melanoma is 96.2%; in the experiment on LOX IMVI melanoma, -38.5% (active); in the experiment with SK-MEL-28 melanoma, 107%; in the experiment on SK-MEL-2 melanoma, -89.8% (active); with EKVX NSCLC it was 100%; in the experiment on SN12C renal it was 99.8%. The growth with UO-31 renal was -20.9% (active); in the experiment on TK-10 renal, 154%; in the experiment with ACHN renal, 96.7%; in the experiment on CAKI-1 renal, 97.6%; in the experiment on CCRF-CEM leukemia, 101%; in the experiment on MOLT-4 leukemia, 104%.
`CCc1ccc(NC(=O)N[C@@H](Cc2cc(F)cc(F)c2)C(=O)N[C@@H]2C(=O)N3CCC[C@H]3C(=O)N3CCO[C@H](C)[C@H]3C(=O)N[C@@H](CO)C(=O)N3C[C@H](C)C[C@H]3C(=O)O[C@H]2C)c(F)c1`: the growth is 15.8% with HCT-15 colon; 20.3% in the experiment on SNB-75 CNS; 26.9% with SNB-19 CNS; 29% with U251 CNS; 17.3% in the experiment on PC-3 prostate; -2.9% (active) in the experiment on SK-MEL-5 melanoma. Moreover, the growth with UACC-62 melanoma was 26.3%; in the experiment on LOX IMVI melanoma it was 20.4%; in the experiment on SK-MEL-28 melanoma, 43.4%; in the experiment with EKVX NSCLC it was 28.4%; in the experiment with SN12C renal it was 22.5%; in the experiment on UO-31 renal it was 36.4%. The growth with TK-10 renal was 55.9%; in the experiment on ACHN renal, 34.7%; with CAKI-1 renal, 20.3%; in the experiment with CCRF-CEM leukemia, 35%; in the experiment with MOLT-4 leukemia, 43.3%.
Consider `CC(=O)Nc1ccc(NC(=O)Nc2cccc(-c3nc(-c4ccc(NC(=O)c5cccnc5)cc4Cl)no3)c2)cc1C(F)(F)F`, for which the growth in the experiment with HCT-15 colon is 25.7%; in the experiment with SNB-75 CNS it was -64.1% (active); with SNB-19 CNS, -12.2% (active); with U251 CNS, -56.1% (active); with PC-3 prostate, -61.4% (active); in the experiment on SK-MEL-5 melanoma it was -88.2% (active). The growth was -81.6% (active) in the experiment with UACC-62 melanoma; -91.9% (active) in the experiment with LOX IMVI melanoma; -81.8% (active) in the experiment on SK-MEL-28 melanoma; -68.5% (active) in the experiment with SK-MEL-2 melanoma; -39% (active) in the experiment with EKVX NSCLC; -65% (active) in the experiment on SN12C renal. For the same molecule, the growth in the experiment on UO-31 renal was 52.9%; with TK-10 renal, -31.7% (active); in the experiment on ACHN renal, 34.2%; in the experiment on CAKI-1 renal, -68.9% (active); in the experiment on A498 renal it was -64.8% (active); in the experiment on CCRF-CEM leukemia it was -14.5% (active). Moreover, in the experiment with MOLT-4 leukemia, the growth is -30.8% (active).
With `CCN1C(=O)N(CC)C2SC(N/N=C/c3ccc(F)cc3)=NC21` (stereo not drawn), the growth in the experiment with HCT-15 colon is 14.9%; in the experiment with SNB-75 CNS it was 38.2%; with SNB-19 CNS, 28.1%; in the experiment with U251 CNS, 15%; with PC-3 prostate, 30.3%; in the experiment on SK-MEL-5 melanoma, 15.3%. Besides, the growth was 33.6% in the experiment on UACC-62 melanoma; 14.1% in the experiment on LOX IMVI melanoma; 58.9% with SK-MEL-28 melanoma; 17.2% with SK-MEL-2 melanoma; 50.3% with UO-31 renal; 88.3% in the experiment with TK-10 renal. Also, the growth is 37.3% in the experiment on ACHN renal; 31.7% in the experiment on CAKI-1 renal; -22.4% (active) with A498 renal; 23.2% in the experiment with CCRF-CEM leukemia; 23.8% in the experiment with MOLT-4 leukemia.
For `Cn1cc(-c2nn3cc(-c4ccncc4)nc3s2)c2cc(Cl)ccc21`, the growth in the experiment on HCT-15 colon was 5.44% (active); in the experiment on SNB-75 CNS, 88.6%; in the experiment with SNB-19 CNS it was 83%; in the experiment with U251 CNS, 56.6%; in the experiment with PC-3 prostate, 14.6%; with SK-MEL-5 melanoma, 55.7%. Further, the growth in the experiment with UACC-62 melanoma was 54.5%; in the experiment with LOX IMVI melanoma, 39.4%; in the experiment with SK-MEL-28 melanoma, 88.1%; in the experiment with SK-MEL-2 melanoma, 76%; in the experiment with EKVX NSCLC, 33.4%; with SN12C renal it was 61.2%. The growth in the experiment with UO-31 renal was 43.4%; in the experiment with TK-10 renal, 116%; in the experiment on ACHN renal, 60.5%; in the experiment on CAKI-1 renal, 51.3%; in the experiment with A498 renal, 89.7%; with CCRF-CEM leukemia, 10.5%. Besides, the growth with MOLT-4 leukemia was 2.31% (active).
As to `C#CCOc1ccc(/C=N/Nc2nc(-c3cc(Cl)ccc3Cl)cs2)cc1`, the growth with HCT-15 colon was 81.7%; in the experiment on SNB-75 CNS it was 77.3%; in the experiment with SNB-19 CNS, 104%; with U251 CNS it was 98.6%; with SK-MEL-5 melanoma, 97.8%; in the experiment with UACC-62 melanoma, 80.3%. In addition, the growth with LOX IMVI melanoma was 97.7%; with SK-MEL-28 melanoma, 110%; in the experiment on SK-MEL-2 melanoma, 113%; in the experiment on EKVX NSCLC, 73.6%; in the experiment on UO-31 renal, 68.5%; in the experiment with TK-10 renal it was 148%. Further, the growth in the experiment on ACHN renal was 97.8%; in the experiment on CAKI-1 renal it was 77.1%; in the experiment with CCRF-CEM leukemia it was 94.7%; in the experiment on MOLT-4 leukemia it was 86.3%.
Consider `C/C(=N/Nc1nc(N/N=C(/C)c2ccc([N+](=O)[O-])cc2)nc(N2CCOCC2)n1)c1ccc([N+](=O)[O-])cc1`, for which the growth in the experiment with HCT-15 colon is 66.1%; in the experiment with SNB-75 CNS it was 80.6%; in the experiment on SNB-19 CNS, 63.1%; with U251 CNS, 92.6%; with PC-3 prostate it was 76.6%; in the experiment on SK-MEL-5 melanoma, 67.1%. For the same molecule, the growth with UACC-62 melanoma was 85.3%; with LOX IMVI melanoma, 38.9%; in the experiment with SK-MEL-28 melanoma, 83.8%; in the experiment with SK-MEL-2 melanoma, 96.4%; in the experiment on EKVX NSCLC, 68.1%; in the experiment on SN12C renal, 73.7%. The growth in the experiment with UO-31 renal was 80.8%; in the experiment with TK-10 renal, 127%; in the experiment with ACHN renal, 66.1%; in the experiment on CAKI-1 renal it was 77.9%; with CCRF-CEM leukemia, 61.6%; in the experiment on MOLT-4 leukemia, 78.9%.
`Clc1ccc(-c2nc3ccc(/C(=N\N=C\c4ccccc4)c4ccccc4)cc3[nH]2)cc1`: the growth in the experiment on HCT-15 colon is 72%; with SNB-75 CNS, 113%; in the experiment with SNB-19 CNS, 93.8%; in the experiment on U251 CNS it was 88.4%; in the experiment with PC-3 prostate it was 62.2%; in the experiment on SK-MEL-5 melanoma, 86.7%. Also, the growth was 88.8% in the experiment on UACC-62 melanoma; 84.6% in the experiment with LOX IMVI melanoma; 90.6% in the experiment on SK-MEL-28 melanoma; 96.1% with SK-MEL-2 melanoma; 93.4% in the experiment on EKVX NSCLC; 93.4% in the experiment with SN12C renal. Also, the growth in the experiment on UO-31 renal was 83.3%; in the experiment on TK-10 renal it was 95.9%; with ACHN renal it was 92.1%; in the experiment on CAKI-1 renal, 77.2%; in the experiment with A498 renal it was 65.7%; in the experiment on CCRF-CEM leukemia, 71%. Also, the growth with MOLT-4 leukemia is 59.3%.
